{"source": "PubChem BioAssay (NCI)", "note": "About 83,000 compounds went through this panel and 20% of them were active in at least one assay; those are over-represented in the sample as a whole.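 96-well plates, one dose, 48 hours. Percent growth reported; active if below 10.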 Values without a mark were called inactive. The source made the active and inactive calls.", "data": [{"system": "MDA-MB-435 melanoma", "assay": "NCI-60 one-dose screen, 48 h (100 = growth as untreated, 0 = no growth, -100 = all killed)", "details": "10 µM", "values": [{"smiles": "COc1ccc(C2CC(c3ccc(N(C)C)cc3)=NN2c2ccc(S(N)(=O)=O)cc2)cc1", "note": "(stereo not drawn)", "growth": "36.9%"}, {"smiles": "COc1ccc(-c2nc(-c3nc4ccc(OC)cc4[nH]3)cc3c2[nH]c2ccccc23)cc1", "growth": "39.2%"}, {"smiles": "COc1cc(C(=O)N2CCN(c3ccccc3OC)CC2)c(N)cc1OCCCN1CCN(c2ccccc2OC)CC1", "growth": "101%"}, {"smiles": "COc1cc(-c2nc(Nc3nc4ccccc4s3)[nH]c(=O)c2C#N)cc(OC)c1O", "growth": "120%"}, {"smiles": "ClCC#CCSc1ncnc2c1ncn2CC#CCCl", "growth": "0.673% (active)"}, {"smiles": "Cc1ccc(S(=O)(=O)Oc2ccc3c4c(c(=O)oc3c2)CCCCC4)cc1", "growth": "57%"}, {"smiles": "O=C1Nc2ccccc2C1=NC1CCCCC1", "growth": "106%"}, {"smiles": "O=c1cc(-c2ccccc2)[nH]n1-c1nc2ccccc2[nH]1", "growth": "51.1%"}, {"smiles": "COc1ccc(-c2nc3sc(-c4ccccc4)c(-c4ccccc4)n3c2/C=C/C(=O)c2ccccn2)cc1", "growth": "90.6%"}, {"smiles": "CC(C)C[C@H](NC(=O)[C@H](Cc1cccc2ccccc12)NS(=O)(=O)c1cccc2cccnc12)B(O)O", "growth": "-52.2% (active)"}, {"smiles": "NC(=S)N=Nc1c(O)c2ccccc2c2ccccc12", "growth": "-85.5% (active)"}, {"smiles": "CCN(CC)CCSCCCNc1c2ccc(Cl)cc2nc2ccc(OC)cc12", "growth": "-94.7% (active)"}, {"smiles": "Cc1cccc(NC2=C(C#N)C(=O)NC3(CCCC3)S2)c1", "growth": "101%"}, {"smiles": "c1ccc2c(-c3nc(N4CCOCC4)c4c5c(sc4n3)CCCCCC5)cccc2c1", "growth": "111%"}, {"smiles": "COC(=O)[C@@H]1[C@H](O)[C@H](C)[C@H](O)[C@@](C)(O)/C=C\\C=C(C)C(=O)Nc2c(C)c(OC(C)=O)c3c(c2O)C(=O)C(C)=C2OCOC(=C23)C(C)=C[C@@](C)(O)[C@H](O)[C@@H](C)[C@H]1OC(C)=O", "growth": "105%"}, {"smiles": "COc1cc(OC)cc(-c2cncn2-c2ccc(-c3nc4cc(OC)cc(OC)c4s3)cc2)c1", "growth": "-16.3% (active)"}, {"smiles": "c1ccc2c(c1)oc1c3cccnc3ccc21", "growth": "110%"}, {"smiles": "CC(=O)CSC(C)=O", "growth": "96.5%"}, {"smiles": "COc1ccc(-c2nn(-c3cccc(NC(=O)Nc4ccc(Cl)c(C(F)(F)F)c4)c3)cc2-c2ccncc2)cc1Cl", "growth": "-24.3% (active)"}, {"smiles": "CC(=O)OCc1cc(-c2nc3ccccc3[nH]c2=O)nn1-c1ccc(Cl)cc1", "growth": "99.7%"}, {"smiles": "COc1ccc(-c2nn(-c3cccc(NC(=O)c4ccc(N5CCOCC5)c(C(F)(F)F)c4)c3)cc2-c2ccncc2)cc1Cl", "growth": "30%"}, {"smiles": "COc1ccc(-c2nn(-c3cccc(NC(=O)Nc4cccc(C(F)(F)F)c4)c3)cc2-c2ccncc2)cc1Cl", "growth": "-35.8% (active)"}, {"smiles": "CC(C)=CCc1ccc(O)c(=O)cc1C(C)C", "growth": "30.7%"}, {"smiles": "CCOC1(OCC)OC(c2ccccc2)=C(C#N)C(/C=C\\c2ccccc2)C1(OCC)OCC", "note": "(stereo not drawn)", "growth": "97.2%"}, {"smiles": "O=C(O)c1ccc(P(=O)(O)O)c([N+](=O)[O-])c1", "growth": "96%"}, {"smiles": "O=c1[nH]c2ccc(Cl)cc2c2ccccc12", "growth": "72.1%"}, {"smiles": "CCOC(=O)c1ccoc1", "growth": "107%"}, {"smiles": "COc1ccc(Nc2ccnc(NCCNc3ccnc4cc(Cl)ccc34)n2)cc1", "growth": "-39.1% (active)"}, {"smiles": "N=c1c2c(-c3ccccc3)c(-c3ccccc3)n(Cc3ccccc3)c2ncn1CCCO", "growth": "34.2%"}, {"smiles": "COc1cc(Cl)cc(-c2nn(-c3cccc(NC(=O)Nc4ccc(Cl)c(Cl)c4)c3)cc2-c2ccncc2)c1", "growth": "0.46% (active)"}, {"smiles": "Cc1ccc(NC(=O)NC2CCCCC2)cc1", "growth": "105%"}, {"smiles": "COc1cc(NC(=O)c2sc3nc4c(cc3c2N)C(O)CCC4)cc(OC)c1", "note": "(stereo not drawn)", "growth": "8.37% (active)"}, {"smiles": "N#Cc1c(C#N)c(SSc2c(C#N)c(C#N)c(N)n2-c2ccccc2)n(-c2ccccc2)c1N", "growth": "114%"}, {"smiles": "COc1cc(-c2cc(/C=C/C(=O)c3ccc(Cl)c(Cl)c3)[nH]n2)cc(OC)c1OC", "growth": "43%"}, {"smiles": "Nc1ccccc1NC(=O)CCCCC(=O)Nc1ccc2c(c1)/C(=C/c1ccc[nH]1)C(=O)N2", "growth": "68.8%"}, {"smiles": "COc1cc(NC(=O)CSc2nc3ccccc3c(=O)n2CCc2ccccc2)cc(OC)c1OC", "growth": "32.1%"}, {"smiles": "O=[P@@]1(c2ccccc2)O[C@H](COCc2ccccc2)[C@@H](OCc2ccccc2)[C@H](OCc2ccccc2)[C@H]1O", "growth": "95.6%"}, {"smiles": "Cc1ccc(C(=O)Nc2cccc(F)c2)cc1NC(=O)C1(c2ncnc3[nH]ccc23)CC1", "growth": "74%"}, {"smiles": "O=C(O)c1ccc(Cl)cc1Nc1ccc(F)cc1", "growth": "83.2%"}]}, {"system": "SW-620 colon", "assay": "NCI-60 one-dose screen, 48 h (100 = growth as untreated, 0 = no growth, -100 = all killed)", "details": "10 µM", "values": [{"smiles": "COc1ccc(C2CC(c3ccc(N(C)C)cc3)=NN2c2ccc(S(N)(=O)=O)cc2)cc1", "note": "(stereo not drawn)", "growth": "58%"}, {"smiles": "COc1ccc(-c2nc(-c3nc4ccc(OC)cc4[nH]3)cc3c2[nH]c2ccccc23)cc1", "growth": "40.6%"}, {"smiles": "COc1cc(C(=O)N2CCN(c3ccccc3OC)CC2)c(N)cc1OCCCN1CCN(c2ccccc2OC)CC1", "growth": "90.6%"}, {"smiles": "COc1cc(-c2nc(Nc3nc4ccccc4s3)[nH]c(=O)c2C#N)cc(OC)c1O", "growth": "110%"}, {"smiles": "ClCC#CCSc1ncnc2c1ncn2CC#CCCl", "growth": "2.37% (active)"}, {"smiles": "Cc1ccc(S(=O)(=O)Oc2ccc3c4c(c(=O)oc3c2)CCCCC4)cc1", "growth": "30.2%"}, {"smiles": "O=C1Nc2ccccc2C1=NC1CCCCC1", "growth": "105%"}, {"smiles": "O=c1cc(-c2ccccc2)[nH]n1-c1nc2ccccc2[nH]1", "growth": "31.6%"}, {"smiles": "COc1ccc(-c2nc3sc(-c4ccccc4)c(-c4ccccc4)n3c2/C=C/C(=O)c2ccccn2)cc1", "growth": "91%"}, {"smiles": "CC(C)C[C@H](NC(=O)[C@H](Cc1cccc2ccccc12)NS(=O)(=O)c1cccc2cccnc12)B(O)O", "growth": "-16% (active)"}, {"smiles": "NC(=S)N=Nc1c(O)c2ccccc2c2ccccc12", "growth": "47%"}, {"smiles": "CCN(CC)CCSCCCNc1c2ccc(Cl)cc2nc2ccc(OC)cc12", "growth": "-23.7% (active)"}, {"smiles": "Cc1cccc(NC2=C(C#N)C(=O)NC3(CCCC3)S2)c1", "growth": "103%"}, {"smiles": "c1ccc2c(-c3nc(N4CCOCC4)c4c5c(sc4n3)CCCCCC5)cccc2c1", "growth": "108%"}, {"smiles": "COC(=O)[C@@H]1[C@H](O)[C@H](C)[C@H](O)[C@@](C)(O)/C=C\\C=C(C)C(=O)Nc2c(C)c(OC(C)=O)c3c(c2O)C(=O)C(C)=C2OCOC(=C23)C(C)=C[C@@](C)(O)[C@H](O)[C@@H](C)[C@H]1OC(C)=O", "growth": "124%"}, {"smiles": "COc1cc(OC)cc(-c2cncn2-c2ccc(-c3nc4cc(OC)cc(OC)c4s3)cc2)c1", "growth": "48.2%"}, {"smiles": "c1ccc2c(c1)oc1c3cccnc3ccc21", "growth": "100%"}, {"smiles": "CC(=O)CSC(C)=O", "growth": "101%"}, {"smiles": "COc1ccc(-c2nn(-c3cccc(NC(=O)Nc4ccc(Cl)c(C(F)(F)F)c4)c3)cc2-c2ccncc2)cc1Cl", "growth": "17.7%"}, {"smiles": "CC(=O)OCc1cc(-c2nc3ccccc3[nH]c2=O)nn1-c1ccc(Cl)cc1", "growth": "111%"}, {"smiles": "COc1ccc(-c2nn(-c3cccc(NC(=O)c4ccc(N5CCOCC5)c(C(F)(F)F)c4)c3)cc2-c2ccncc2)cc1Cl", "growth": "83.3%"}, {"smiles": "COc1ccc(-c2nn(-c3cccc(NC(=O)Nc4cccc(C(F)(F)F)c4)c3)cc2-c2ccncc2)cc1Cl", "growth": "17.4%"}, {"smiles": "CC(C)=CCc1ccc(O)c(=O)cc1C(C)C", "growth": "34.1%"}, {"smiles": "CCOC1(OCC)OC(c2ccccc2)=C(C#N)C(/C=C\\c2ccccc2)C1(OCC)OCC", "note": "(stereo not drawn)", "growth": "83.2%"}, {"smiles": "O=C(O)c1ccc(P(=O)(O)O)c([N+](=O)[O-])c1", "growth": "98.2%"}, {"smiles": "O=c1[nH]c2ccc(Cl)cc2c2ccccc12", "growth": "102%"}, {"smiles": "CCOC(=O)c1ccoc1", "growth": "100%"}, {"smiles": "COc1ccc(Nc2ccnc(NCCNc3ccnc4cc(Cl)ccc34)n2)cc1", "growth": "36.4%"}, {"smiles": "N=c1c2c(-c3ccccc3)c(-c3ccccc3)n(Cc3ccccc3)c2ncn1CCCO", "growth": "21.6%"}, {"smiles": "COc1cc(Cl)cc(-c2nn(-c3cccc(NC(=O)Nc4ccc(Cl)c(Cl)c4)c3)cc2-c2ccncc2)c1", "growth": "13.3%"}, {"smiles": "Cc1ccc(NC(=O)NC2CCCCC2)cc1", "growth": "108%"}, {"smiles": "COc1cc(NC(=O)c2sc3nc4c(cc3c2N)C(O)CCC4)cc(OC)c1", "note": "(stereo not drawn)", "growth": "66.1%"}, {"smiles": "N#Cc1c(C#N)c(SSc2c(C#N)c(C#N)c(N)n2-c2ccccc2)n(-c2ccccc2)c1N", "growth": "98.7%"}, {"smiles": "COc1cc(-c2cc(/C=C/C(=O)c3ccc(Cl)c(Cl)c3)[nH]n2)cc(OC)c1OC", "growth": "60.7%"}, {"smiles": "Nc1ccccc1NC(=O)CCCCC(=O)Nc1ccc2c(c1)/C(=C/c1ccc[nH]1)C(=O)N2", "growth": "91.3%"}, {"smiles": "COc1cc(NC(=O)CSc2nc3ccccc3c(=O)n2CCc2ccccc2)cc(OC)c1OC", "growth": "48.6%"}, {"smiles": "O=[P@@]1(c2ccccc2)O[C@H](COCc2ccccc2)[C@@H](OCc2ccccc2)[C@H](OCc2ccccc2)[C@H]1O", "growth": "104%"}, {"smiles": "Cc1ccc(C(=O)Nc2cccc(F)c2)cc1NC(=O)C1(c2ncnc3[nH]ccc23)CC1", "growth": "67%"}, {"smiles": "O=C(O)c1ccc(Cl)cc1Nc1ccc(F)cc1", "growth": "94.6%"}]}]}
